Results: PubChem BioAssay AID1159580 (chemical genetic matrix, 2015)
Out of some 5,500 compounds screened, about 2,000 (36%) were called active. About 18% were inconclusive and are not listed. Rule as the data show it: active = normalized growth mostly below about 0.91 (no sharp cut-off); inconclusive = no clear call, values can overlap the other calls; inactive = mostly above about 0.92. Some of the results follow.

Assay: chemical genetic growth profiling, strain panel (AID 1159580);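 also: tested at 20 µM; growth read once vehicle control cultures reached saturation at 30 °C; 1 = growth at the plate median or of vehicle wells; lower values mean less growth of the strain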
Settings: growth OD

Measured: normalized growth

COc1c2occc2cc2ccc(=O)oc12
active: S. cerevisiae deletion strains, locus YKR001C, strain vps1, hits give low values 0.863 | S. cerevisiae deletion strains, locus YLL001W, strain dnm1, hits give low values 0.874 | S. cerevisiae deletion strains, locus YLR221C, strain rsa3, hits give low values 0.891 | S. cerevisiae deletion strains, locus YLR320W, strain mms22, hits give low values 0.833 | S. cerevisiae deletion strains, locus YML032C, strain rad52, hits give low values 0.876 | S. cerevisiae deletion strains, locus YML120C, strain ndi1, hits give low values 0.866 | S. cerevisiae deletion strains, locus YNL209W, strain ssb2, hits give low values 0.923 | S. cerevisiae deletion strains, locus YNL307C, strain MCK1, hits give low values 0.88 | S. cerevisiae deletion strains, locus YNL322C, strain KRE1 (second series), hits give low values 0.763 | S. cerevisiae deletion strains, locus YOR106W, strain vam3, hits give low values 0.701 | S. cerevisiae deletion strains, locus YOR184W, strain ser1, hits give low values 0.859 | S. cerevisiae deletion strains, locus YOR290C, strain snf2, hits give low values 0.856
inactive: S. cerevisiae deletion strains, locus YJR075W, strain HOC1, hits give low values 0.976 | S. cerevisiae deletion strains, locus YKL009W, strain mrt4, hits give low values 0.909 | S. cerevisiae deletion strains, locus YKL068W, hits give low values 0.996 | S. cerevisiae deletion strains, locus YKL085W, strain MDH1 (second series), hits give low values 1 | S. cerevisiae deletion strains, locus YKL085W, strain MDH1, hits give low values 1 | S. cerevisiae deletion strains, locus YKL160W, strain elf1, hits give low values 0.948 | S. cerevisiae deletion strains, locus YKL190W, strain CNB1, hits give low values 0.979 | S. cerevisiae deletion strains, locus YKR026C, strain gcn3, hits give low values 0.983 | S. cerevisiae deletion strains, locus YKR091W, strain srl3, hits give low values 0.982 | S. cerevisiae deletion strains, locus YLL026W, hits give low values 0.973 | S. cerevisiae deletion strains, locus YLL041C, strain sdh2, hits give low values 0.981 | S. cerevisiae deletion strains, locus YLR027C, strain aat2, hits give low values 0.952 | S. cerevisiae deletion strains, locus YLR039C, strain RIC1, hits give low values 0.851 | S. cerevisiae deletion strains, locus YLR058C, strain SHM2, hits give low values 0.988 | S. cerevisiae deletion strains, locus YLR102C, strain apc9, hits give low values 0.986 | S. cerevisiae deletion strains, locus YLR113W, strain HOG1, hits give low values 1.08 | S. cerevisiae deletion strains, locus YLR258W, strain gsy2, hits give low values 0.945 | S. cerevisiae deletion strains, locus YLR262C, strain YPT6 (second series), hits give low values 0.955 | S. cerevisiae deletion strains, locus YLR262C, strain YPT6, hits give low values 0.91 | S. cerevisiae deletion strains, locus YLR268W, strain sec22, hits give low values 0.93 | S. cerevisiae deletion strains, locus YLR330W, strain CHS5, hits give low values 0.991 | S. cerevisiae deletion strains, locus YLR342W, strain FKS1 (second series), hits give low values 0.971 | S. cerevisiae deletion strains, locus YLR342W, strain FKS1, hits give low values 0.965 | S. cerevisiae deletion strains, locus YLR357W, strain rsc2, hits give low values 1.01 | S. cerevisiae deletion strains, locus YLR370C, strain arc18, hits give low values 0.914 | S. cerevisiae deletion strains, locus YLR371W, strain rom2, hits give low values 0.969 | S. cerevisiae deletion strains, locus YLR384C, strain iki3, hits give low values 0.963 | S. cerevisiae deletion strains, locus YLR418C, strain cdc73, hits give low values 0.95 | S. cerevisiae deletion strains, locus YML016C, strain PPZ1, hits give low values 0.987 | S. cerevisiae deletion strains, locus YML124C, strain tub3, hits give low values 0.996 | S. cerevisiae deletion strains, locus YMR058W, strain fet3, hits give low values 0.927 | S. cerevisiae deletion strains, locus YMR078C, strain ctf18, hits give low values 0.974 | S. cerevisiae deletion strains, locus YMR125W, strain sto1, hits give low values 1.01 | S. cerevisiae deletion strains, locus YMR129W, hits give low values 0.99 | S. cerevisiae deletion strains, locus YMR205C, strain PFK2, hits give low values 0.941 | S. cerevisiae deletion strains, locus YMR223W, strain ubp8, hits give low values 0.924 | S. cerevisiae deletion strains, locus YMR231W, strain pep5, hits give low values 0.989 | S. cerevisiae deletion strains, locus YMR263W, strain SAP30, hits give low values 0.942 | S. cerevisiae deletion strains, locus YMR307W, strain GAS1, hits give low values 0.949 | S. cerevisiae deletion strains, locus YNL067W, strain RPL9B, hits give low values 0.939 | S. cerevisiae deletion strains, locus YNL071W, strain lat1, hits give low values 0.947 | S. cerevisiae deletion strains, locus YNL128W, strain TEP1, hits give low values 0.962 | S. cerevisiae deletion strains, locus YNL153C, strain GIM3, hits give low values 0.983 | S. cerevisiae deletion strains, locus YNL183C, strain NPR1, hits give low values 0.971 | S. cerevisiae deletion strains, locus YNL233W, strain BNI4, hits give low values 0.944 | S. cerevisiae deletion strains, locus YNL248C, strain rpa49, hits give low values 0.901 | S. cerevisiae deletion strains, locus YNL250W, strain rad50, hits give low values 0.968 | S. cerevisiae deletion strains, locus YNL271C, strain bni1, hits give low values 0.983 | S. cerevisiae deletion strains, locus YNL298W, strain CLA4, hits give low values 0.933 | S. cerevisiae deletion strains, locus YNL322C, strain KRE1, hits give low values 1 | S. cerevisiae deletion strains, locus YNR049C, strain mso1, hits give low values 0.962 | S. cerevisiae deletion strains, locus YNR052C, strain pop2, hits give low values 0.978 | S. cerevisiae deletion strains, locus YOL006C, strain TOP1, hits give low values 0.79 | S. cerevisiae deletion strains, locus YOL012C, strain htz1 0.845 | S. cerevisiae deletion strains, locus YOL147C, strain pex11, hits give low values 0.982 | S. cerevisiae deletion strains, locus YOR001W, strain rrp6, hits give low values 0.958 | S. cerevisiae deletion strains, locus YOR061W, strain CKA2, hits give low values 0.99 | S. cerevisiae deletion strains, locus YOR069W, strain VPS5, hits give low values 0.991 | S. cerevisiae deletion strains, locus YOR070C, strain gyp1, hits give low values 0.956 | S. cerevisiae deletion strains, locus YOR080W, strain dia2, hits give low values 0.95 | S. cerevisiae deletion strains, locus YOR083W, strain WHI5, hits give low values 0.914 | S. cerevisiae deletion strains, locus YOR136W, strain idh2, hits give low values 0.974 | S. cerevisiae deletion strains, locus YOR144C, strain elg1, hits give low values 0.97 | S. cerevisiae deletion strains, locus YOR231W, strain MKK1, hits give low values 1.01 | S. cerevisiae deletion strains, locus YOR265W, strain rbl2, hits give low values 0.963 | S. cerevisiae deletion strains, locus YOR270C, strain vph1, hits give low values 0.83 | S. cerevisiae deletion strains, locus YOR316C, strain cot1, hits give low values 1 | S. cerevisiae deletion strains, locus YPL051W, strain arl3, hits give low values 0.939 | S. cerevisiae deletion strains, locus YPL055C, strain LGE1, hits give low values 0.938 | S. cerevisiae deletion strains, locus YPL078C, strain atp4, hits give low values 0.964 | S. cerevisiae deletion strains, locus YPL106C, strain sse1, hits give low values 0.899 | S. cerevisiae deletion strains, locus YPL240C, strain hsp82, hits give low values 0.965 | S. cerevisiae deletion strains, locus YPL241C, strain CIN2, hits give low values 0.959 | S. cerevisiae deletion strains, locus YPL256C, strain CLN2, hits give low values 1.1 | S. cerevisiae deletion strains, locus YPR119W, strain clb2, hits give low values 0.998 | S. cerevisiae deletion strains, locus YPR141C, strain kar3, hits give low values 1.02 | S. cerevisiae deletion strains, locus YPR163C, strain tif3, hits give low values 0.983 | S. cerevisiae deletion strains, locus YPR167C, strain met16, hits give low values 1.01 | S. cerevisiae deletion strains, strain wtn01, hits give low values 0.966 | S. cerevisiae strains, strain wild type, hits give low values 1
